These results are taken from PubChem BioAssay (NCATS).

Activity calls are given as the source filed them. The rule behind the calls is not given here. Some results are limits rather than exact numbers.
Potency is the fitted concentration of half-maximal effect.

The test system of the experiment is HIV-1 nucleocapsid protein NCp7 (binding to TG oligonucleotide). Kind of experiment: HIV Nucleocapsid (AID 346).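 Note: potency is for inhibitors that block NC binding and lower polarization.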 The note with it: HIV-1 NC / fluorescein-TGTGTGTG probe, fluorescence polarization. The method, boiled down: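 Reagents dispensed (10 nM TG4xF, 100 nM HIV-1 NC), plates spun, compounds pin-transferred, then incubated 1 hr at room temperature before FP imaging. Buffer: Hepes pH 7.5, 250mM NaCl, 1uM ZnCl2, 100 uM TCEP, 5 mM 2-mercaptoethanol.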
A general note: In fluorescence polarisation assays a small probe gives low polarisation when free and higher when bound to something large.
`O=S(=O)(c1ccccc1)N1CCC2(CCCN(Cc3ccccc3)C2)CC1`: the Potency was > 20 µM (inactive). As to `O=C(Nc1ccccc1)N1CC2(CCN(C(=O)c3cccc(F)c3)CC2)C1`, the Potency is > 20 µM (inactive). Then `CN1CCN(c2nc(-c3cccc(C#N)c3)nc3ccccc23)CC1`, with > 20 µM (inactive). Take `COCCn1c(=O)c(-c2ccc(Cl)cc2)nc2cnc(N(C)C)nc21`: the Potency is > 20 µM (inactive). In the case of `COCCNc1ncnc2ccc(-c3cccc(NS(C)(=O)=O)c3)cc12`, the Potency is > 20 µM (inactive).

Regarding `Cn1c(=O)c(-c2ccc(Cl)cc2)nc2cnc(Oc3ccccc3)nc21`, the Potency was > 20 µM (inactive). Next, `COC(=O)N1CCC2(CCCN(c3ncccn3)C2)CC1`: > 20 µM (inactive); `O=C(Nc1cccc(F)c1)N1CC[C@@]2(CCCN(C(=O)c3ccco3)C2)C1`: > 20 µM (inactive); `COc1ccc(-c2nc3cnc(N4CCNCC4)nc3n(CCc3ccccc3)c2=O)cc1`: > 20 µM (inactive). Turning to `Cc1noc(C)c1-c1nc(N2CCNCC2)c2ccccc2n1`, the Potency is > 20 µM (inactive). Next, `COCCn1c(=O)c(-c2ccc(Cl)cc2)nc2cnc(N3CCOCC3)nc21`: > 20 µM (inactive); `Cc1nc2cnc(OCc3ccccc3)nc2n(Cc2ccc(F)cc2)c1=O`: > 20 µM (inactive). For the molecule `Cc1nc2cnc(N3CCOCC3)nc2n(CCc2ccccc2)c1=O`, the Potency is > 20 µM (inactive). Then `COCCn1c(=O)c(CCc2ccccc2)nc2cncnc21`, with > 20 µM (inactive).

For the molecule `c1ccc(CNc2nc(-c3ccoc3)nc3ccccc23)cc1`, the Potency was > 20 µM (inactive). Next, `COc1ccc(NC(=O)N2CCCC3(CCN(S(=O)(=O)c4ccccc4)CC3)C2)cc1`: > 20 µM (inactive).

`COc1ccc(Oc2ncc3ncc(=O)n(CCc4ccccc4)c3n2)cc1`: the Potency was > 20 µM (inactive).

`O=c1c(-c2ccc(F)c(F)c2)nc2cncnc2n1Cc1ccccc1`: the Potency is > 20 µM (inactive). Then `Cc1cnc(CNc2cc(-c3cccc(C#N)c3)ncn2)cn1`, with > 20 µM (inactive). Take `COc1ccc(NC(=O)N2CCCC3(CCN(C(C)=O)CC3)C2)cc1`: the Potency was > 20 µM (inactive). Turning to `O=S(=O)(c1ccccc1)N1CCC2(CCN(c3ccccc3)CC2)CC1`, the Potency is > 20 µM (inactive). For the molecule `Cc1cnc(CNc2ccnc(-c3c(C)noc3C)n2)cn1`, the Potency was > 20 µM (inactive). Consider `COCCNc1ccnc(-c2cccc(NS(C)(=O)=O)c2)n1`, for which the Potency was > 20 µM (inactive). Next, `O=C(c1cnccn1)N1CCC2(CC1)CN(C(c1ccccc1)c1ccccc1)C2`: > 20 µM (inactive); `COc1ccc(C(=O)N2CCC3(CCCN(c4cccc(-c5ccccc5)c4)C3)CC2)cc1`: > 20 µM (inactive); `Cc1noc(C)c1C(=O)N1CCC[C@@]2(CCN(c3ncccn3)C2)C1`: > 20 µM (inactive). Then `CN1CCN(c2ncc3nc(-c4ccccc4)c(=O)n(C)c3n2)CC1`, with > 20 µM (inactive); and `COc1cccc(Cn2c(=O)cnc3cnc(Oc4cccc(Cl)c4)nc32)c1`, with > 20 µM (inactive). Then `CN(C)c1ncc2nc(-c3ccc(F)cc3)c(=O)n(Cc3cccs3)c2n1`, with > 20 µM (inactive); and `O=C(c1cc(C(F)(F)F)cc(C(F)(F)F)c1)N1CCC2(CC1)CCN(c1ccncc1)CC2`, with > 20 µM (inactive). For `COCCn1c(=O)c(CCc2ccccc2)nc2cnc(Nc3ccccc3)nc21`, the Potency is > 20 µM (inactive).

Regarding `CN(Cc1ccco1)c1nc(-c2cccc(C#N)c2)nc2ccccc12`, the Potency is > 20 µM (inactive). Next, `COc1ccc(C(=O)N2CCC3(CCCN(Cc4ccc(C#N)cc4)C3)CC2)cc1`: > 20 µM (inactive); `O=C(c1cnccn1)N1CCC2(CCN(Cc3ccncc3)CC2)CC1`: > 20 µM (inactive). Consider `COc1ccccc1CN1CCC2(CC1)CCN(C(C)=O)CC2`, for which the Potency was > 20 µM (inactive). For `COc1cccc(-c2nc(N(C)C)c3ccccc3n2)c1`, the Potency was > 20 µM (inactive).

With `CN1CCN(c2ccnc(-c3cccnc3)n2)CC1`, the Potency was > 20 µM (inactive). Turning to `COc1ccccc1-c1nccc(NCc2cccc(C)c2)n1`, the Potency is > 20 µM (inactive).

Consider `O=C(c1cc(C(F)(F)F)cc(C(F)(F)F)c1)N1CCC[C@@]2(CCN(c3ccccn3)C2)C1`, for which the Potency is > 20 µM (inactive).
